Laboratory results: PubChem BioAssay (Tox21)
Inconclusive results are not listed. Unmarked numbers belong to inactive results. Calls of active or inactive are those of the source. Calls come from the whole dose curve; as a rule, active = well fitted curve in the direction sought with a large enough effect in the repeat runs; inconclusive = weak or mixed curves; inactive = no such curve, though single readings can be large; an effect the other way counts as inactive or inconclusive.

What follows are compounds tested against Cytochrome P450 1A2 (Homo sapiens) (UniProt P05177) (assay: Cytochrome P450 Family 1 Subfamily A Member 2 (CYP1A2) small molecule antagonists: luciferase reporter qHTS assay (AID 1671199)). Conditions: P450-Glo CYP1A2 enzyme, luciferin luminescence, 1 h; series mostly up to 115 µM; activity change, negative = inhibition: at the top concentration.
In short: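 Luminescence from luciferin formed by CYP1A2 from a proluciferin substrate, read 20 min after detection reagent. Compound was pre-incubated 10 min with enzyme-substrate, and reaction started with NADPH regeneration solution for 1 h at room temperature; furafylline control.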
% is set by controls: 0 for no effect and ±100 for the full control effect; potency is the fitted concentration of half-maximal effect.
Note: nearly all actives have a fitted effect of over 50% in size.

Cytochrome P450 1A2 (Homo sapiens), sequence (P05177 whole entry, looked up): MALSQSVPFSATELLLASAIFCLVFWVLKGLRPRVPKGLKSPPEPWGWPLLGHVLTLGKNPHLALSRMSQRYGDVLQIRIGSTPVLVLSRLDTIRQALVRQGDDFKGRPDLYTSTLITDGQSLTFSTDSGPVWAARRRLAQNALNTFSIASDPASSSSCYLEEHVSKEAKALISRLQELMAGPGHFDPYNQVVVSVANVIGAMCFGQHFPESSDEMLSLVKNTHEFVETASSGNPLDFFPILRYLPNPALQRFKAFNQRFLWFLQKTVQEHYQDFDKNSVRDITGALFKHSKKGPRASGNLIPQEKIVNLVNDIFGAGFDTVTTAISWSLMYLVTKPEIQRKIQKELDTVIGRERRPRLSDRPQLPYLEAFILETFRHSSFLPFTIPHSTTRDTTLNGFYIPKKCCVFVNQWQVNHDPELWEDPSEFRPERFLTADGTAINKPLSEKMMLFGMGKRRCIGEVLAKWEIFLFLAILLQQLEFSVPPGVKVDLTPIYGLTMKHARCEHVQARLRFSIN

| SMILES | activity change, negative = inhibition | Potency |
| --- | --- | --- |
| CCCCC(O)/C=C(C)/C=C/C=C/C(=O)N1CCCC1=O (stereo unspecified) | 8.72% [at 53 µM] |  |
| c1coc(Cn2cccc2)c1 | -23.3% |  |
| C=C(C)C(=O)OCCOC1CC2CC1C1C=CCC21 (stereo unspecified) |  | 42.9 µM (active) |
| COC(=O)c1c(C)cc(O)c(C)c1O |  | 0.252 µM (active) |
| O=CN1CCCCC1 | -11.5% |  |
| NS(=O)(=O)c1cc2c(cc1C(F)(F)F)NCNS2(=O)=O | -5.34% [at 53 µM] |  |
| CC(=O)c1ccc(O)c(C(N)=O)c1 | -22.9% [at 53 µM] |  |
| Cc1cc(C)c(C)c(C)c1 | -10.7% |  |
| CC[C@@]1(c2ccccc2)NC(=O)N(C)C1=O | -14.4% [at 53 µM] |  |
| C[C@@H]1CCC[C@H](C)N1CCCC(O)(c1ccccc1)c1ccccn1 (stereo partly specified) | 15.1% [at 53 µM] |  |
| CN(C)CCC[C@@]1(c2ccc(F)cc2)OCc2cc(C#N)ccc21 | -2.99% [at 53 µM] |  |
| CCOC(=O)[C@H](CCc1ccccc1)N[C@H]1CS[C@H](c2cccs2)CN(CC(=O)O)C1=O | -3.78% [at 53 µM] |  |

What follows are compounds tested against Voltage-gated inwardly rectifying potassium channel KCNH2 (Homo sapiens) (UniProt Q12809) (assay: Human Ether-a-go-go-Related Gene (hERG) channel small molecule antagonists: fluorescence cell-based qHTS assay (AID 1671200;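 for activity change, negative = inhibition: hERG-expressing U2OS cells given a thallium stimulus after FluxOR II dye loading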)). Conditions: hERG-U2OS cells, FluxOR thallium flux fluorescence; series mostly up to 76.8 µM; activity change, negative = inhibition: at the top concentration.
In short: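 Quantitative HTS in hERG-U2OS cells: thallium entry through the channel reports activity, read as continuous 480/540 nm fluorescence over 2 min after stimulus addition.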

Voltage-gated inwardly rectifying potassium channel KCNH2 (Homo sapiens), sequence (Q12809 whole entry, looked up): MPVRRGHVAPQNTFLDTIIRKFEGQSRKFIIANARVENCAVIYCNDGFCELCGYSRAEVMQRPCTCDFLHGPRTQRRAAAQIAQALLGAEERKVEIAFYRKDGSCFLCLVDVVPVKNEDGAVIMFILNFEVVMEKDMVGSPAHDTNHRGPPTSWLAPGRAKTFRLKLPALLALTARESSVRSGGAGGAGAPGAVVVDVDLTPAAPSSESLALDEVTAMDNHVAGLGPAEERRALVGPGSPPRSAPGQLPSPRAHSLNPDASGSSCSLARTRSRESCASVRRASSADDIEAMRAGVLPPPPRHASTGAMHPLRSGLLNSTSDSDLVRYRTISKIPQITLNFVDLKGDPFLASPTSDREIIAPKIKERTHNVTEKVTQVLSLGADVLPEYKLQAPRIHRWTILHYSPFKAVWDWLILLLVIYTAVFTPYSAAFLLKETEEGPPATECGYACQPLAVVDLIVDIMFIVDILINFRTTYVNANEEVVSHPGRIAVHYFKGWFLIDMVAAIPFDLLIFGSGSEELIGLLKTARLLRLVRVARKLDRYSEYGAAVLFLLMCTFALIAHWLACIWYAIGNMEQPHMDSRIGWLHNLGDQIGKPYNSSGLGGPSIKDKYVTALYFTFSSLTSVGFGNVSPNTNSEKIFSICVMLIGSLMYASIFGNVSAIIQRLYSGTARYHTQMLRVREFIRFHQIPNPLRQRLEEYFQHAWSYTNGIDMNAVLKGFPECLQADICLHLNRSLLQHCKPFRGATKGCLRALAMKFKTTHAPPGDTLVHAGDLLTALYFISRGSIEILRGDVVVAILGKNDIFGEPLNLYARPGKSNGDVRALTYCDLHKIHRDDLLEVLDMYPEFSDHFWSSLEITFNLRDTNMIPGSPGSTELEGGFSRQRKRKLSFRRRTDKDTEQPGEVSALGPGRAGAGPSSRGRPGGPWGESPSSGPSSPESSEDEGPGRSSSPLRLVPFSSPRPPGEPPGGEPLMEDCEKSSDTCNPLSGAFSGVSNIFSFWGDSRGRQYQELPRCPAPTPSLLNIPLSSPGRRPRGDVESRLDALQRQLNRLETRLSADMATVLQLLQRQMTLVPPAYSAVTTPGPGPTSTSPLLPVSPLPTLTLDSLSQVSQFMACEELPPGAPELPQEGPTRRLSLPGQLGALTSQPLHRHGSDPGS

| SMILES | activity change, negative = inhibition | Potency |
| --- | --- | --- |
| Cc1nc2ccc(Cl)cc2[nH]1 | 3.11% |  |
| CCOC(=O)c1ccc(N(C)C)cc1 | 1.7% |  |
| C[Si](C)(C)O[Si](O)(O)O | -2.19% |  |
| CCC(C)SSC(C)CC (stereo unspecified) | -1.63% |  |
| CC(C)(C)OC=O | 1.89% |  |
| CCNC(=O)C(C)OC(=O)Nc1ccccc1 (stereo unspecified) | 1.44% |  |
| C=CCN(CC=C)CC=C | 0.0474% |  |
| Cc1cc(=O)oc2cc(O[C@@H]3SC[C@@H](O)[C@H](O)[C@H]3O)ccc12 | 1.8% [at 35.3 µM] |  |
| COc1ccccc1N1CCN(CC(O)COc2cc(OC)c(OC)c(OC)c2)CC1 (stereo unspecified) | 1.22% [at 35.3 µM] |  |
| COC(=O)N/N=C/c1c[n+]([O-])c2ccccc2[n+]1[O-] | 14.1% [at 35.3 µM] |  |
| COC(=O)c1cc(Cl)c(NC(C)=O)cc1OC | 4.44% [at 35.3 µM] |  |
| CC(=O)Nc1ccc(OCCOCCOc2ccc(NC(C)=O)cc2)cc1 | 0.323% [at 35.3 µM] |  |
| CC(O)CCCCn1c(=O)c2c(ncn2C)n(C)c1=O (stereo unspecified) | 2.93% [at 35.3 µM] |  |
| O=Cc1ccc(C(=O)O)cc1 | -2.81% |  |
| O=S(=O)(O)c1cc(I)c(O)c2ncccc12 | 4.33% [at 35.3 µM] |  |
| CC(C)(C)c1ccc(C(=O)CCCCl)cc1 | -20.6% [at 35.3 µM] |  |
| CC(C)(C)C(=O)CC(=O)C(C)(C)C | 2.72% |  |

| SMILES | activity change, negative = inhibition | Potency |
| --- | --- | --- |
| C=CC(=O)CC | 1.57% |  |
| CCCCC(O)/C=C(C)/C=C/C=C/C(=O)N1CCCC1=O (stereo unspecified) | -7.75% [at 35.3 µM] |  |
| COc1ccc2cc(CCC(C)=O)ccc2c1 | 1.46% [at 35.3 µM] |  |
| c1coc(Cn2cccc2)c1 | 2.38% |  |
| CCC(C)c1nccnc1OC (stereo unspecified) | 4.81% |  |
| Cc1ccc(OC(=O)CC(C)C)cc1 | 3.9% |  |
| COC(=O)c1c(C)cc(O)c(C)c1O | -0.235% |  |
| O=CN1CCCCC1 | 6.41% |  |
| NS(=O)(=O)c1cc2c(cc1C(F)(F)F)NCNS2(=O)=O | -0.999% [at 35.3 µM] |  |
| CC(=O)c1ccc(O)c(C(N)=O)c1 | 6.1% [at 35.3 µM] |  |
| c1cc2ccc3ccc4ccc5cccc6c(c1)c2c3c4c56 | 0.437% [at 2.72 µM] |  |
| O=C(O)/C=C(\CC(=O)O)C(=O)O | 1.52% [at 35.3 µM] |  |
| Cc1cc(C)c(C)c(C)c1 | 2.4% |  |
| O=C1CC2(CCCC2)CC(=O)N1CCNCC1COc2ccccc2O1 (stereo unspecified) |  | 19 µM (active) |
| CC[C@@]1(c2ccccc2)NC(=O)N(C)C1=O | 4.92% [at 35.3 µM] |  |
| C[C@@H]1CCC[C@H](C)N1CCCC(O)(c1ccccc1)c1ccccn1 (stereo partly specified) |  | 8.49 µM (active) |
| CCOC(=O)[C@H](CCc1ccccc1)N[C@H]1CS[C@H](c2cccs2)CN(CC(=O)O)C1=O | 1.18% [at 35.3 µM] |  |
